# This is a sample that favours compounds with a hit; in the whole collection about 7.9% have one here.
# FMDV inh = foot and mouth disease virus antiviral activity; Potency, µM (top dose mostly 57.9 µM), for inactives: at the top dose activity change, negative = inhibition, most hits filed as inhibitors; FMDV antiviral cell-based qHTS; 410,000 compounds, 1.2% hits; calls by dose curve; tested in HEK293T cells; note: read-out not given here; potency is the fitted concentration of half-maximal effect; % is set by controls: 0 for no effect and ±100 for the full control effect; nearly all actives have a fitted effect of over 45% in size
# HCMV inh = blocks human cytomegalovirus replication. 410,000 compounds, 4.5% hits. activity change, negative = inhibition, % at 57.5 µM. AID 1259415. HFF cells, HCMV-luciferase reporter, 72 h; stronger effect = lower value; in the data active = activity change below about -60%; inconclusive = no clear call, values can overlap the other calls; inactive = above about -39%; note: % is set by controls: 0 for no effect and ±100 for the full control effect
#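 Two-dose cell screen: HFF monolayers treated with compounds and infected with luciferase-expressing HCMV at 1 PFU/cell, 72 h at 37C, then lysed for luciferase measurement.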
# Lassa entry inh = inhibitors of Lassa virus binding or cell entry; 300,000 compounds, 1.2% hits; Potency, µM (series often up to 37.9 µM), inactives show at the highest dose activity change, negative = inhibition, actives largely listed as inhibitors; AID 540256; Lassa virus pseudotype entry inhibition, cell reporter; calls by dose curve; tested in HEK293 cells; note: potency is the fitted concentration of half-maximal effect; % is set by controls: 0 for no effect and ±100 for the full control effect; nearly all actives have a fitted effect of over 50% in size
# HCV inhibitor = inhibitors of hepatitis C virus infection; 340,000 compounds, 3.4% hits; Potency, µM (top dose mostly 41.8 µM), for inactives: at the highest dose activity change, negative = inhibition, hits mostly inhibitors; Huh7.5.1 HCVcc-Cre infection, luciferase reporter, 44 h; note: potency is the fitted concentration of half-maximal effect; % is set by controls: 0 for no effect and ±100 for the full control effect
#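 Reporter virus HCVcc-Cre (~0.5 moi) infects cells exposed to compound; seeding density 1,000 cells/well with 4 h settling beforehand. Luminescence, 15 sec read, taken 44 h post-infection following a 15 min RT substrate incubation.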
# Marburg entry inh = Marburg virus entry inhibition. Marburg virus pseudotyped entry inhibition, cell reporter. Potency, µM (doses to about 37.8 µM), for the others: at the highest dose activity change, negative = inhibition, usual class: inhibitors. 300,000 compounds, 1.8% hits; calls by dose curve; tested in HEK293 cells; note: potency is the fitted concentration of half-maximal effect; % is set by controls: 0 for no effect and ±100 for the full control effect
# HCV confirm = confirmation of hepatitis C virus inhibitors; shares compounds with HCV inhibitor; HCVcc-Cre infectious virus cell assay, luciferase, inhibition; Potency, µM (titrated, usually from 41.8 µM), for the others: top-dose activity, negative = inhibition, most hits filed as inhibitors; 640 compounds, 78% hits; note: potency is the fitted concentration of half-maximal effect; nearly all actives have a fitted effect of over 80% in size
# HCV host tox = host cell cytotoxicity counter-screen for HCV inhibitors. Potency, µM (top dose mostly 41.8 µM), without a hit: at the top dose activity change, negative = cytotoxicity, actives largely listed as inhibitors. HCV host cell line cytotoxicity counterscreen. shares compounds with HCV inhibitor. AID 720576. 640 compounds, 22% hits;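 note: potency is the fitted concentration of half-maximal effect; 44 h compound exposure; % is set by controls: 0 for no effect and ±100 for the full control effect; nearly all actives have a fitted effect of over 55% in size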
# * marks the source's active call; other numbers are inactive results; ? = inconclusive; / = not tested or not shown; [ ] = remark or other dose. Unless noted, calls come from the whole dose curve; as a rule, active = well fitted curve in the direction sought with a large enough effect; inconclusive = small, poorly fitted or top-dose-only effect, or another doubt; inactive = no such curve, though single readings can be large; an effect the other way counts as inactive or inconclusive.
SMILES,FMDV inh,HCMV inh,Lassa entry inh,HCV inhibitor,Marburg entry inh,HCV confirm,HCV host tox
COc1ccccc1Nc1nc2nonc2nc1N1CCCCC1C (stereo not given),0%,?,15%,?,24%,?,37%
S=C(Nc1cccc(Cl)c1)N1CCN(c2ccccn2)CC1,-10%,-34,/,-7%,/,/,/
O=C(CCCOc1ccc(Cl)cc1Cl)Nc1ccccn1,13%,-2,27%[46.1 µM],?,6%[46.1 µM],/,/
Cc1ccc(C)c(N2CCN(C(=O)C3CCCN(Cc4nc(-c5cccc(Cl)c5)oc4C)C3)CC2)c1 (stereo not given),?,0,19%[46.1 µM],/,6%[46.1 µM],/,/
COc1ccccc1CNc1ncnc2c1nc1n2CCCC1,-16%,-14,?,/,?,/,/
O=C(c1cc(-c2ccccc2)on1)N1CCOc2ccc(CN3CCOCC3)cc2C1,3%,/,/,/,/,/,/
Clc1ccc2c(c1)C(OC1CN3CCC1CC3)c1ccccc1CS2 (stereo not given),?,-35,?,10µM*,?,16µM*,?
COc1ccc(C(=O)c2sc(Nc3ccccc3F)nc2N)cc1,29%,100,/,?,/,/,/
Cc1cc(Nc2cccc(F)c2)nc(-c2ccccc2O)n1,/,-27,0%,4.5µM*,?,7.9µM*,-2%
CCN1C(=O)[C@@H]2[C@H]3[C@H](O)[C@H](O)CC(=NOC[C@@H](C)[C@H](OCc4ccccc4)C(C)C)[C@@H]3CC[C@H]2C1=O,/,/,13%[14.3 µM],/,1%[14.2 µM],/,/
O=C(Nc1ccc(C(=O)N2CCOCC2)cc1)c1cnn2c(C(F)F)cc(-c3ccccc3)nc12,0%,39,-1%[46.1 µM],?,?,/,/
NC(=O)c1ncn([C@@H]2O[C@H](CNCc3ccc(-c4cc(C(F)(F)F)ccc4Cl)o3)[C@@H](O)[C@H]2O)n1,-17%,3,/,3.2µM*,/,-17%,0.025µM*
COc1cc(-c2nnc(-c3ccccc3)o2)cc(OC)c1OC,-16%,27,?,?,?,14µM*,12%
S=C(NCc1ccccc1)Nc1cccc2cnccc12,?,-87*,/,2µM*,?,7µM*,10µM*
O=S(=O)(NCc1nc(N2CCCC2)c2cc(Cl)ccc2n1)c1ccccc1OC(F)(F)F,-5%,/,/,/,/,/,/
COc1cccc(NC(=O)CSCc2cc(=O)c3ccc(C)c(C)c3[nH]2)c1,8%,10,13%[46.1 µM],/,/,/,/
CN1CCN(S(=O)(=O)c2ccc(N(C)Cc3ccc(C(F)(F)F)cc3)c([N+](=O)[O-])c2)CC1,?,?,?,3.2µM*,10µM*,14µM*,28µM*
CC1=C(C(=O)Nc2ccccc2C)C(c2cccnc2)n2nc(SCc3ccccc3F)nc2N1 (stereo not given),?,-4,?,/,9%[46.1 µM],/,/
COC(=O)[C@@H]1CCCN1Cc1ccc2c(c1)CN(Cc1cccc(Cl)c1)CCO2,-4%,/,/,/,/,/,/
COc1ccc(NC(=O)COc2ccccc2C(N)=O)cc1S(=O)(=O)N1CCCCC1,-13%,-24,/,/,/,/,/
Oc1ccc(CN2CCN(c3ccccc3)CC2)c2cccnc12,-21%,/,?,7.9µM*,?,7µM*,22µM*
Cc1cc(C)c2c(CC(=O)Nc3ccc(S(=O)(=O)N4CCCC(C)C4)cc3)coc2c1 (stereo not given),-17%,-6,-7%[46.1 µM],/,?,/,/
Nc1nc(CCl)nc(N(c2ccccc2)c2ccccc2)n1,32µM*,-98*,?,0.56µM*,?,1µM*,-95%
O=[N+]([O-])c1ccccc1Oc1ccc(S(=O)(=O)N2CCOCC2)cc1,?,3,/,7.9µM*,/,?,25%
O=C(CSc1nnc(NC2CC2)s1)Nc1ccc(N2CCOCC2)cc1,-10%,-37,/,14%,/,/,/
SMILES,FMDV inh,HCMV inh,Lassa entry inh,HCV inhibitor,Marburg entry inh,HCV confirm,HCV host tox
Cc1ccc(C(=O)CCNc2ccc(F)c(Cl)c2)o1,17%,61,-3%,3.2µM*,-17%,2.8µM*,-22%
Cc1ccc(NC(=O)C2CCC(CNC(=O)[C@@H]3Cc4ccccc4CN3)CC2)cc1 (stereo not given in full),-7%,?,/,8%,/,/,/
O=C1OCCN1C(=O)[C@H]1[C@H](c2ccc([N+](=O)[O-])cc2)C(c2ccc(F)cc2)=NN1c1ccc(Br)cc1,-19%,15,/,-56%,/,?,26%
CC(C)=CC1C(C(=O)OC(C#N)c2cccc(Oc3ccccc3)c2)C1(C)C (stereo not given),/,11,/,/,/,/,/
Cc1ccc(-n2c(SCC(=O)N3CCCc4ccccc43)nnc2-c2cccnc2)c(C)c1,-19%,?,8%,?,-17%,/,/
COc1ccc2c(c1OC)C(=O)N1C2SC[C@H]1C(=O)NC1CC1 (stereo not given in full),-11%,50,/,1µM*,/,-10%,5%
CCCCNC(=O)CSc1nc2cc3c(cc2c(=O)n1Cc1ccco1)OCO3,?,-61*,-6%,?,-27%,14µM*,-3%
CCN(CC)c1ccc(NC(=O)/C=C/c2cc(Br)ccc2OC)cc1,0%,9,-7%,?,-5%,13µM*,?
Cc1ccc2c(c1)c1c(n2CC(O)CNC2CCCCC2)CCCC1 (stereo not given),-27%,-105*,/,4.5µM*,/,13µM*,-97%
COc1ccc(/C=N\NC(=O)c2ccccc2[N+](=O)[O-])cc1COc1c(F)c(F)c(F)c(F)c1F,-24%,-10,-15%,2.5µM*,?,13µM*,-20%
COc1cccc(CNc2nc3cc(-c4ccc(C)cc4)sc3c(=O)n2C)c1OC,5%,2,/,/,/,/,/
Cc1cc2c(=O)n(Cc3ccco3)c(SCC(=O)NCc3ccco3)nc2s1,8%,-1,0%,3.5µM*,-1%,2.8µM*,36%
Cc1ccc2c(c1)-c1cc(C)ccc1C2=O,5%,9,-2%[46.1 µM],?,3%[46.1 µM],22µM*,10%
COC(=O)C1=C(C(=O)OC)SC2(S1)C(C(=O)OC)=C(C(=O)OC)Sc1c2ssc1=O,32µM*,-77*,11µM*,?,?,10µM*,7.9µM*
COc1ccc(C(=O)NC2CCCc3c2cnn3-c2ccccc2F)cc1OC (stereo not given),?,?,/,4.5µM*,/,7µM*,?
COC(=O)c1c(NC(=O)Cc2cccs2)sc2c1CCCC2,5%,?,?,5µM*,?,13µM*,?
CC(CN1CCCCC1)OC(=O)c1ccccc1F (stereo not given),-4%,-10,/,12%,/,/,/
Cc1ccc(S(=O)(=O)/N=c2\ccc(Cl)cn2C(F)F)cc1,2%,-31,/,13%,/,/,/
Cc1cc(C)c(C(=O)OCCNC(=O)c2cccnc2)cc1C,-18%,-25,-7%,8.9µM*,-23%,?,-24%
CN(C)CC/C=C1/c2ccc(F)cc2Sc2ccc(Cl)cc21,-14%,-3,?,8.9µM*,13µM*,14µM*,17%

# Source: PubChem (National Center for Advancing Translational Sciences (NCATS))
